According to PubChem BioAssay (NCI):
The panel holds about 79,000 compounds, 15% with a hit somewhere; the sample as a whole holds those more often. Values without a mark were called inactive. Calls of active or inactive are those of the source. Rule as the data show it: active = growth inhibition above about 70%; inactive = the rest.

Columns and labels:
[1] = NCI Yeast Anticancer Drug Screen. Data for the rad50 strain (AID 155);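 also: 0% = growth of vehicle-only cultures of the same strain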; settings: S. cerevisiae rad50 strain growth inhibition, active compounds read high
How it was run: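 Compounds were tested on a yeast strain with an engineered DNA damage repair alteration; the reported value is growth inhibition normalised to vehicle treatment.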

[2] = NCI Yeast Anticancer Drug Screen. Data for the mec2-1 strain (AID 157); settings: S. cerevisiae mec2-1 strain, active compounds read high
How it was run: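 Compounds were applied to mec2-1 yeast cells. Their growth was then compared with that of vehicle-treated cultures to give growth inhibition.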

[3] = NCI Yeast Anticancer Drug Screen. Data for the sgs1 mgt1 strain (AID 161);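 also: 0% = growth of cultures given vehicle only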; settings: S. cerevisiae sgs1 mgt1 strain, active compounds read high
How it was run: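 Growth of a repair-deficient yeast mutant was monitored after compound treatment and expressed as inhibition relative to vehicle-treated cultures.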

[4] = NCI Yeast Anticancer Drug Screen. Data for the cln2 rad14 strain (AID 165);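 also: 0% = growth equal to vehicle treated cultures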; settings: S. cerevisiae cln2 rad14 strain, active compounds read high
How it was run: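 Strain: cln2 rad14 yeast, altered in cell cycle control and DNA damage repair. Read-out: growth inhibition vs vehicle.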

[5] = NCI Yeast Anticancer Drug Screen. Data for the bub3 strain (AID 167); settings: S. cerevisiae bub3 mutant strain, active compounds read high
How it was run: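 Growth of a checkpoint-deficient yeast mutant is measured after compound exposure. Values represent inhibition relative to vehicle.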

[6] = NCI Yeast Anticancer Drug Screen. Data for the mlh1 rad18 strain (AID 175); settings: S. cerevisiae mlh1 rad18 strain growth inhibition, active compounds read high
How it was run: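 A repair-deficient yeast strain is exposed to test compound, and growth is scored relative to vehicle-treated controls.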

[7] = at 5.0 µM (retest, dose inferred, filed as 0.5)
[8] = at 50.0 µM (retest, dose inferred, filed as 5.0)

COC(=O)Cc1cn[nH]c1C(=O)OC
growth inhibition [1, 7]: -147% | growth inhibition [1, 8]: 8% | growth inhibition ([1]; at 50.0 µM): 9.2% | growth inhibition [2, 7]: -51% | growth inhibition [2, 8]: -45% | growth inhibition ([2]; at 50.0 µM): 0.7% | growth inhibition [3, 7]: -65% | growth inhibition [3, 8]: -48% | growth inhibition ([3]; at 50.0 µM): 1.7% | growth inhibition [4, 7]: -66% | growth inhibition [4, 8]: -52% | growth inhibition ([4]; at 50.0 µM): 29.6% | growth inhibition [5, 7]: -68% | growth inhibition [5, 8]: -54% | growth inhibition ([5]; at 50.0 µM): -15.2% | growth inhibition [6, 7]: -117% | growth inhibition [6, 8]: -94% | growth inhibition ([6]; at 50.0 µM): 9.75%

CC(C)N(C(=O)C12C3C4C5(C#N)C3C1(C#N)C5C42I)C(C)C (stereo not given)
growth inhibition [1, 7]: 41% | growth inhibition [1, 8]: 41% | growth inhibition ([1]; at 50.0 µM): 82% (active) | growth inhibition [2, 7]: 22% | growth inhibition [2, 8]: 22% | growth inhibition ([2]; at 50.0 µM): 48% | growth inhibition [3, 7]: 13% | growth inhibition [3, 8]: 13% | growth inhibition ([3]; at 50.0 µM): 31.6% | growth inhibition [4, 7]: 12% | growth inhibition [4, 8]: 12% | growth inhibition ([4]; at 50.0 µM): 68.5% | growth inhibition [5, 7]: 17% | growth inhibition [5, 8]: 17% | growth inhibition ([5]; at 50.0 µM): 91.5% (active) | growth inhibition [6, 7]: 11% | growth inhibition [6, 8]: 11% | growth inhibition ([6]; at 50.0 µM): 46.4%

O=[N+]([O-])c1ccc(/C=N/O)s1
growth inhibition [1, 7]: -11% | growth inhibition [1, 8]: 99% (active) | growth inhibition ([1]; at 50.0 µM): 99.5% (active) | growth inhibition [2, 7]: 3% | growth inhibition [2, 8]: 100% (active) | growth inhibition ([2]; at 50.0 µM): 99.7% (active) | growth inhibition [3, 7]: -7% | growth inhibition [3, 8]: 99% (active) | growth inhibition ([3]; at 50.0 µM): 97.7% (active) | growth inhibition [4, 7]: 10% | growth inhibition [4, 8]: 95% (active) | growth inhibition ([4]; at 50.0 µM): 99.2% (active) | growth inhibition [5, 7]: -17% | growth inhibition [5, 8]: 99% (active) | growth inhibition ([5]; at 50.0 µM): 99.7% (active) | growth inhibition [6, 7]: 12% | growth inhibition [6, 8]: 99% (active) | growth inhibition ([6]; at 50.0 µM): 99.3% (active)

O=C(N/N=C/c1ccccc1O)c1ccccc1-n1cccc1
growth inhibition [1, 7]: 52% | growth inhibition [1, 8]: 64% | growth inhibition ([1]; at 50.0 µM): 53.6% | growth inhibition [2, 7]: 30% | growth inhibition [2, 8]: 53% | growth inhibition ([2]; at 50.0 µM): 36.6% | growth inhibition [3, 7]: 43% | growth inhibition [3, 8]: 81% (active) | growth inhibition ([3]; at 50.0 µM): 80% (active) | growth inhibition [4, 7]: 32% | growth inhibition [4, 8]: 49% | growth inhibition ([4]; at 50.0 µM): 45% | growth inhibition [5, 7]: 41% | growth inhibition [5, 8]: 71% (active) | growth inhibition ([5]; at 50.0 µM): 62.7% | growth inhibition [6, 7]: 59% | growth inhibition [6, 8]: 74% (active) | growth inhibition ([6]; at 50.0 µM): 63.1%

Cc1c(Cl)cccc1NC(=O)/C(Cl)=C(\Cl)C(=O)O
growth inhibition [1, 7]: -1% | growth inhibition [1, 8]: 33% | growth inhibition ([1]; at 50.0 µM): 99.5% (active) | growth inhibition [2, 7]: -1% | growth inhibition [2, 8]: 41% | growth inhibition ([2]; at 50.0 µM): 99.8% (active) | growth inhibition [3, 7]: 1% | growth inhibition [3, 8]: 74% (active) | growth inhibition ([3]; at 50.0 µM): 99.7% (active) | growth inhibition [4, 7]: 1% | growth inhibition [4, 8]: 3% | growth inhibition ([4]; at 50.0 µM): 99.3% (active) | growth inhibition [5, 7]: -3% | growth inhibition [5, 8]: 18% | growth inhibition ([5]; at 50.0 µM): 99.7% (active) | growth inhibition [6, 7]: -6% | growth inhibition [6, 8]: 39% | growth inhibition ([6]; at 50.0 µM): 99.5% (active)

C1CCC2[N-]CC3CCCCC3[N-]CC3CCCCC3[N-]CC3CCCCC3[N-]CC2C1.[Cl][Fe]([Cl])([Cl])[Cl].[Fe+6] (stereo not given)
growth inhibition [1, 7]: 41% | growth inhibition [1, 8]: 97% (active) | growth inhibition ([1]; at 50.0 µM): 96.3% (active) | growth inhibition [2, 7]: 10% | growth inhibition [2, 8]: 98% (active) | growth inhibition ([2]; at 50.0 µM): 98.5% (active) | growth inhibition [3, 7]: 25% | growth inhibition [3, 8]: 98% (active) | growth inhibition ([3]; at 50.0 µM): 98.5% (active) | growth inhibition [4, 7]: 0% | growth inhibition [4, 8]: 96% (active) | growth inhibition ([4]; at 50.0 µM): 96.8% (active) | growth inhibition [5, 7]: -3% | growth inhibition [5, 8]: 97% (active) | growth inhibition ([5]; at 50.0 µM): 97.5% (active) | growth inhibition [6, 7]: 26% | growth inhibition [6, 8]: 98% (active) | growth inhibition ([6]; at 50.0 µM): 97.7% (active)

CCCCC(=S)N1CCN(c2ccccc2)CC1
growth inhibition [1, 7]: -3% | growth inhibition [1, 8]: -8% | growth inhibition ([1]; at 50.0 µM): 90.3% (active) | growth inhibition [2, 7]: 10% | growth inhibition [2, 8]: 12% | growth inhibition ([2]; at 50.0 µM): 62.2% | growth inhibition [3, 7]: 5% | growth inhibition [3, 8]: 9% | growth inhibition ([3]; at 50.0 µM): 92.1% (active) | growth inhibition [4, 7]: -1% | growth inhibition [4, 8]: -14% | growth inhibition ([4]; at 50.0 µM): 14.9% | growth inhibition [5, 7]: 2% | growth inhibition [5, 8]: 20% | growth inhibition ([5]; at 50.0 µM): 81.7% (active) | growth inhibition [6, 7]: -2% | growth inhibition [6, 8]: -9% | growth inhibition ([6]; at 50.0 µM): 87.8% (active)

CC12CC(O)C3C(CCC4CCCCC43C)C1CC/C2=N/O (stereo not given)
growth inhibition [1, 7]: 47% | growth inhibition [1, 8]: -10% | growth inhibition ([1]; at 50.0 µM): 86.6% (active) | growth inhibition [2, 7]: 45% | growth inhibition [2, 8]: 7% | growth inhibition ([2]; at 50.0 µM): 91.2% (active) | growth inhibition [3, 7]: 27% | growth inhibition [3, 8]: 1% | growth inhibition ([3]; at 50.0 µM): 93.3% (active) | growth inhibition [4, 7]: 8% | growth inhibition [4, 8]: -6% | growth inhibition ([4]; at 50.0 µM): 50.8% | growth inhibition [5, 7]: 10% | growth inhibition [5, 8]: -5% | growth inhibition ([5]; at 50.0 µM): 93.9% (active) | growth inhibition [6, 7]: 52% | growth inhibition [6, 8]: 5% | growth inhibition ([6]; at 50.0 µM): 94.6% (active)

COc1ccc(N=Cc2ccccc2O)cc1
growth inhibition [1, 7]: -9% | growth inhibition [1, 8]: -57% | growth inhibition ([1]; at 50.0 µM): 8.1% | growth inhibition [2, 7]: 0% | growth inhibition [2, 8]: -33% | growth inhibition ([2]; at 50.0 µM): -8% | growth inhibition [3, 7]: -8% | growth inhibition [3, 8]: -36% | growth inhibition ([3]; at 50.0 µM): 2.65% | growth inhibition [4, 7]: -4% | growth inhibition [4, 8]: -24% | growth inhibition ([4]; at 50.0 µM): 40.9% | growth inhibition [5, 7]: -27% | growth inhibition [5, 8]: -118% | growth inhibition ([5]; at 50.0 µM): -5.25% | growth inhibition [6, 7]: -7% | growth inhibition [6, 8]: -45% | growth inhibition ([6]; at 50.0 µM): -26.1%

COC(=O)C1C(=O)CC(c2ccccc2)C1c1ccccc1 (stereo not given)
growth inhibition [1, 7]: 2% | growth inhibition [1, 8]: -4% | growth inhibition ([1]; at 50.0 µM): 6.5% | growth inhibition [2, 7]: 1% | growth inhibition [2, 8]: -3% | growth inhibition ([2]; at 50.0 µM): -6.25% | growth inhibition [3, 7]: -1% | growth inhibition [3, 8]: -4% | growth inhibition ([3]; at 50.0 µM): -7.85% | growth inhibition [4, 7]: 0% | growth inhibition [4, 8]: -5% | growth inhibition ([4]; at 50.0 µM): 15.8% | growth inhibition [5, 7]: 7% | growth inhibition [5, 8]: 10% | growth inhibition ([5]; at 50.0 µM): 1.2% | growth inhibition [6, 7]: 0% | growth inhibition [6, 8]: -3% | growth inhibition ([6]; at 50.0 µM): -0.75%
